# Results published in ChEMBL document CHEMBL4513216, “Probing the Open Global Health Chemical Diversity Library for Multistage-Active Starting Points for Next-Generation Antimalarials” (ACS Infect Dis, 2020).
# The whole screen tested about 69,000 compounds, of which about 8,600 (12%) showed an effect of 50% or more. The list comes from a sample in which strong results are over-represented; it also holds similar structures and randomly drawn compounds.
# Test system: Plasmodium berghei
# Assay: Screen against P. berghei liver stage (PbLuc), transformed with Luciferase, at 10uM
# Type: functional, HepG2
# Conditions: tested at 10 uM
row,Structure (SMILES),INHIBITION [%]
1,CCSCCNc1nc(-c2ccccn2)nc2c1c(C)nn2C,51.3
2,COc1cc(NC(=O)c2ccc(C)cc2C)c(C(=O)N(C)C)cc1OC,-7.36
3,CC(=O)c1cccc(NC(=O)Cn2cc(I)cn2)c1,-1.58
4,Cc1nc(N2CCC3(CCCN(CC4CC4)C3=O)C2)c2sccc2n1 (centres undefined),82.9
5,O=C1CC(NCc2ccc(OC(F)F)cc2)CN1Cc1cccc(F)c1 (centres undefined),0.38
6,CC(CCN(C)C)NC(=O)N1CCSC(C)(C)C1 (centres undefined),60.3
7,CCCc1nc(N2CCC(CCO)CC2)c2cnn(C)c2n1,60
8,CCOc1ccccc1OCCN(C)Cc1nccn1C,20.5
9,O=C(NC1CC1)c1cc(Cl)ccc1-n1cnnn1,-3.59
10,CC(C)c1nnc2n1CCN(CC(=O)N1CCc3ccccc3C1)C2,46.5
11,O=C(NCCC(=O)N1CCCCCC1)c1c(O)cc(F)cc1F,29.5
12,O=c1ccc2c([nH]1)CCC(NS(=O)(=O)C1CC1)C2 (centres undefined),32.5
13,CSC(C)(C)CNC(=O)NC(c1nnc2n1CCC2)C(C)C (centres undefined),21.5
14,CNC(=O)c1ccc(-c2ccc(CNC(=O)COC)cc2)nc1C,10.9
15,CCCc1ccc(N2CCN(Cc3nc4ccccc4n3C)CC2)cc1,25.8
16,CCn1ncc2c(C(F)(F)F)cc(-c3cnn(C)c3)nc21,19.55
17,OCC(O)CSCc1ccc(Cl)cc1Cl (centres undefined),53.9
18,Cc1cccc(N2CCOCC3(C2)CN(c2ccccc2)C(=O)CO3)n1 (centres undefined),59.3
19,CCCn1ncc(C2CC(=O)NCc3nc4cc(C)ccn4c32)c1C (centres undefined),71.5
20,COCC1CN(S(=O)(=O)N(C)C)Cc2cnn(CC3CCCC3)c21 (centres undefined),-17.1
21,CCc1nnc(NC(=O)NCCN(C)C(=O)OC(C)(C)C)s1,1.98
22,CCC(C)(CC(=O)O)NC(=O)Cc1ccccc1Br (centres undefined),-49.7
23,CCc1noc(C2CCCCN2C(=O)c2sccc2C)n1 (centres undefined),40.8
24,CN(C)Cc1n[nH]c2c1CCN(Cc1cccs1)C2,34.6
25,O=C(c1cnccn1)N1C[C@H]2CC[C@@H](C1)N(C(=O)CCc1ccsc1)C2,-69.6
26,COC(=O)c1cccn1C1CCN(Cc2cccc(C(N)=O)c2)CC1,45.1

row,Structure (SMILES),INHIBITION [%]
1,COc1ccc(CN2C[C@H]3CC[C@@H](C2)N(S(C)(=O)=O)C3)cc1,15.7
2,Cc1ccn(CC(=O)Nc2cc(-c3ccncc3)[nH]n2)n1,39.6
3,CN(Cc1ccc(-n2cccn2)cc1)CC1CCCN1c1cccnn1 (centres undefined),9.64
4,CC(C)(C)c1nc(CN(Cc2cccs2)C2CCS(=O)(=O)C2)no1 (centres undefined),34.7
5,COCc1nc(C2CC2)nn1-c1cccc(F)c1,-19.8
6,CCn1ccnc1CN1CCN(Cc2cc(C#N)ccc2F)CC1,35.9
7,CCCc1n[nH]c(C2CN(C(=O)c3cc(C4CC4)on3)CCO2)n1 (centres undefined),14
8,O=C(c1ccc2c(c1)[nH]c(=O)n2C1CCCC1)N1CCC1,21.1
9,CNc1cc2c(nn1)CCN(C(=O)c1ccc(-n3cccn3)nc1)C2,35.7
10,O=C(N1CCOCC1)N1C2CCC(O)(CC2)C1CN1CCOCC1 (centres undefined),44.2
11,O=C(NCc1ccncc1)Nc1cc(C(F)(F)F)c[nH]c1=O,11.083
12,O=C(O)CCc1cc2n(n1)CCN(Cc1cnc(N3CCCC3)nc1)C2,7.43
13,Cc1nc(O)cc([C@@H]2CN(S(=O)(=O)N(C)C)C[C@H]2c2ccccc2F)n1,-6.15
14,CC(C)OCCSCCn1nc2ccccn2c1=O,1.41
15,CCN1CCN(C2CCN(CC(=O)NCC(F)(F)F)CC2)C1=O,-3.2
16,Cc1ncc(CN2CCC(n3cc(-c4ccc(F)cc4)nn3)CC2)cn1,53.8
17,COc1ccc(OC)c(CNc2c(O)c(=O)c2=O)c1,47.4
18,CCS(=O)(=O)c1ccc(CNc2c(Cl)cccc2C#N)cc1,74.9
19,COc1cc(C(=O)N(Cc2ccco2)C2CC2)cc(OC)c1OC,53.4
20,O=C(c1ccco1)N1C[C@H]2CCCN(CC3CCOCC3)[C@H]2C1,49.5
21,COC(=O)C(CNC(=O)Nc1nncs1)Cc1ccc(F)cc1 (centres undefined),37.6
22,Cn1cc(Cl)cc1C(=O)N1CCC2(CCCN(CC3CCC3)C2=O)C1 (centres undefined),19.5
23,COc1cc(N2CC[C@@H]3[C@@H](CC2)OCCN3CC2CC2)ncn1,81
24,COc1cc2cc(C(=O)O)n(C)c2c(OC)c1OC,-9.48
25,CCOCCC(=O)Nc1cccc(Cl)c1COC,33.7
26,CN1CCC2(CC1)CN(C(=O)c1onc3ccccc13)CCCN2C,24.2

row,Structure (SMILES),INHIBITION [%]
1,Cc1nc(CNC(=O)c2cc(COc3cccc(F)c3)[nH]n2)n[nH]1,10.1
2,O=C(O)c1ccn(-c2ccccc2NS(=O)(=O)c2cccc(Cl)c2F)n1,32.9
3,COCC(=O)N1CC[C@H]2[C@H]1CCN2CC(C)C,52.6
4,CN1CCN(C)C2(CCN(Cc3ccsc3)CC2)C1=O,5.04
5,c1cnc(N2CCCC3(CCN(Cc4ccncc4)C3)C2)nc1 (centres undefined),42.6
6,O=C(Cc1cccc(O)c1)N1CCCC(O)(CN2CCOCC2)CC1 (centres undefined),6.26
7,N#Cc1c(F)cccc1N1CCN(C(=O)Nc2nncs2)CC1,-7.53
8,CC(C(N)=O)N1CCN(c2ncc(Br)cn2)CC1 (centres undefined),21.8
9,NC(=O)CN1CCC2(CC1)C[C@@H](O)[C@H](c1ccccc1)NC2=O,53.2
10,O=C(C1CC1)N1CCN2C[C@@H](CO)[C@H](c3ccccc3)[C@H]2C1,49.5
11,COc1cc(N2CCC3(CCN(C(=O)c4cccnc4)CC3)C2)ncn1,-3.77
12,CCSCCNC(=O)Nc1cc(C(=O)N2CCOCC2)ccc1Cl,36.9
13,CN(c1ccc(C(C)(C)C)cc1)S(=O)(=O)c1cc(C(=O)O)cs1,20.6
14,O=C(O)c1ccccc1-n1cc(CN2CCOC(c3cc[nH]n3)C2)cn1 (centres undefined),20.7
15,Fc1cccc(-c2noc3c2CN(Cc2cncn2C2CC2)CC3)c1,33.3
16,O=S(=O)(Nc1cnc(N2CCOCC2)nc1)c1ccc(C(F)(F)F)cc1,-18
17,O=C(COCC1CC1)N1CCCC1c1nc(-c2ccccc2F)c[nH]1 (centres undefined),46.4
18,CN(Cc1ccncn1)C(=O)CCc1[nH]nc2c1CCCC2,33.9
19,O=C(CN1CC(c2nc(-c3ccco3)no2)C1)NCCc1ccccc1,-63.6
20,Cc1ccc(-c2nc(CC(=O)NCC3CCCN(C(C)C)C3)cs2)o1 (centres undefined),38.7
21,CC(C(=O)NCCOc1ccc2c(c1)CCC2)n1cncn1 (centres undefined),-81.3
22,CCCn1nccc1-c1cc(C2CCN(S(C)(=O)=O)CC2)ccn1,55.6
23,CCN(Cc1ccncc1)C1CCCN(C/C=C/c2ccc(F)cc2)C1 (centres undefined),55.9
24,O=C(CCc1ccccc1)N1CCC(N2CCNC2=O)CC1,2.61
25,Cc1ccccc1OCC(=O)N1CC[C@]2(C[C@@H](OCC3CC3)CO2)C1,-0.813
26,CCC1CCCCN1C(=O)Cn1cnc(C#N)n1 (centres undefined),47.9

row,Structure (SMILES),INHIBITION [%]
1,Cc1nnc(CN(C)S(=O)(=O)c2ccc(Br)cc2Cl)n1C,33.1
2,CCN(CC)S(=O)(=O)CC(=O)N1CCc2ccc(Cl)cc21,26.8
3,CC(=O)N1CCC2(C1)c1ccccc1S(=O)(=O)N2C (centres undefined),50.4
4,CCCN(C)CC1CCN(c2ccc(Br)c(C)n2)C1 (centres undefined),74.8
5,CSCCC(C)(O)CNS(=O)(=O)Cc1ccc(F)cc1 (centres undefined),44.9
6,O=C(C1CCC1)N1CCN(C(=O)c2cnccn2)[C@H]2CS(=O)(=O)C[C@H]21,23.5
7,CN1CCN(Cc2c(-c3ccco3)[nH]c3ncccc23)CC1,-0.371
8,COCCc1ncc(-c2c(C#N)c(N)nc3c2CCc2[nH]ccc2-3)cn1,27.9
9,COc1cc(C)ccc1OCc1nc(C(=O)N2CCCC2)co1,37.8
10,COCCN1CC(C(=O)NCc2cccnc2-n2cccn2)CC1=O (centres undefined),-29.8
11,Cc1cnc(C(=O)N2CCCCC2c2nc(C)cs2)cn1 (centres undefined),-16
12,Cc1ccc(S(=O)(=O)NCCNC(=O)c2cncnc2C)cc1,78.1
13,Cc1ccccc1-c1noc(CN2CCC(c3ccn[nH]3)CC2)n1,-7.46
14,Cc1ccc(S(=O)(=O)c2ncccc2CN2CCN(CCO)CC2)cc1,68.4
15,CN(C)C[C@@H]1C[C@@H]2CN(Cc3nccn3C)CC[C@@H]2N1CC1CC1,51.2
16,O=C(Nc1ccccc1)c1cc2n(n1)CCCN(C(=O)N1CCCC1)C2,35
17,CN(C)CCNC(=O)CCn1ncc2c(Cl)cccc21,55.7
18,Cn1nc(CN2CCCCC2)c2c1CN(C(=O)Nc1cccc(F)c1)C2,79.6
19,CCn1nnc(NCc2ccccc2OCc2ccc(Cl)cc2)n1,-3.5
20,CCCn1ncc2c(C(=O)Nc3n[nH]c(SC)n3)cc(C3CC3)nc21,53
21,COCCn1ccc(NC(=O)Nc2ccc(C(N)=O)c(F)c2)n1,11.1
22,CNC(=O)c1cccc(CN2CCN(c3ccncc3)CC2)c1,35.1
23,Cc1cc(C(=O)NC2CCN(c3nnc(C)c(C)c3C#N)CC2)no1,3.87
24,CN(CCCOc1ccccc1Cl)C(=O)CN1C(=O)CCNC1=O,-44.2
25,Cc1nc(CCN2CCC(Oc3ccccc3F)CC2)cs1,42.5
26,CO[C@H]1CCN(C(=O)c2ccsc2)[C@@H]2CN(CC3CC3)C[C@H]12,0.112
